# Assay results as given in PubChem BioAssay (NCATS).
# Inconclusive results are not listed. Unmarked numbers belong to inactive results. The source made the active and inactive calls. Calls come from the whole dose curve; as a rule, active = well fitted cell-killing curve with a large enough effect; inconclusive = small, poorly fitted or top-dose-only effect; inactive = flat fitted curve, though single readings scatter.
# Experiment: Cell Viability - LYMP2-011 (AID 969); note: nearly all actives have a fitted effect of over 60% in size;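 for viability change, negative = cytotoxic: 0% = DMSO only and full inhibition = 92 µM tetraoctylammonium bromide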
# Conditions: LYMP2-011 lymphoblastoid cells viability; series mostly up to 92.2 µM; viability change, negative = cytotoxic: at the top concentration
# Excerpt: NIH Chemical Genomics Center [NCGC]
# NIH Molecular Libraries Screening Centers Network [MLSCN]
# National Institutes of Environmental Health Sciences [NIEHS]
# National Toxicology Program [NTP]
# We have developed a 1536-well cell-based assay for quantitative high throughput screening (qHTS) against a number of cell lines to determine in vitro cytotoxicity of small molecules. This particular assay uses a human lymphoblastoid cell line (LYMP2-011) purchased from Coriell Institute for Medical Research.
# NCGC Assay Protocol Summary:
# The CellTiter-Glo luminescent cell viability assay (Promega) is a homogeneous method to measure the number of viable cells in culture. The end point readout of this assay is based on quantitation of intracellular ATP, an indicator of metabolic activity, using the luciferase reaction. Luciferase catalyzes the oxidation of beetle Luciferin to oxyluciferin and light in the presence of ATP. The luminescent signal is proportional to amount of ATP present.
# Using the CellTiter-Glo luminescent cell viability assay, the amount of cellular ATP was measured in the lymphoblastoid cell line with complete culture medium following compound treatment for 24 hours. The assay was performed in opaque white Kalypsys 1536-well plates. In the screen, tetraoctylammonium bromide was used as positive control. Library compounds were measured for their ability to cause acute toxicity in the cell line, as reflected by a decrease in intracellular ATP levels, in a concentration-dependent manner. […] AC50 values were determined from concentration-response data modeled with the standard Hill equation.
# qHTS protocol for CellTiter Glo lymphoblastoid cellular assay
# [Step] [Parameter] [Value] [Description]
# 1. Reagent; 5 uL; 2500 lymphoblastoid cells/well
# 2. Time; 5 hr; 37 C incubation
# 4. Controls; 23 nL; Tetraoctylammonium bromide 6.4pM to 92 uM
# 5. Time; 24 hr; 37 C incubation
# 6. Reagent; 5 uL; CellTiter Glo reagent
# 7. Time; 30 min; Room Temperature
# 8. Detection; Luminescence; Viewlux plate reader
# Keywords: cell viability, cytotoxicity, lymphoblastoid cell line, luminescence, NTPHTS, NTPHTS_NCGC, NIEHS, DSSTox, MLSMR, MLSCN, NIH Roadmap, qHTS, NCGC
# Potency is the fitted concentration of half-maximal effect.
SMILES,"viability change, negative = cytotoxic [%]",Potency
O=C(NO)c1ccccc1,-11.8,–
Nc1cccc2c(N)cccc12,-10.6,–
CCCCC(CC)COC(=O)c1ccccc1C(=O)O (centres undefined),-1.5,–
c1ccc2occc2c1,0.993,–
CCCCCCCCCCCCCCCC[n+]1ccccc1,–,20 µM (active)
CC(C)C(C)(C)C(C)(C)C(C)(C)S,-0.743,–
Nc1c2ccccc2nc2ccccc12,–,12.6 µM (active)
CC(C)(c1ccc(O)cc1)c1ccc(O)cc1,–,inactive
CCCC(=O)c1cc(O)c(O)cc1O,-9.44,–
Brc1ccccc1-c1ccccc1,2.37,–
COc1cc(C=O)ccc1O,-3.47,–
O=C(Oc1ccccc1)c1ccccc1O,5.88,–
Cc1cc(C(C)(C)C)c(O)c(C(C)(C)C)c1,1.32,–
Cc1ccc(O)cc1,0.422,–
Oc1ccccc1,-7.46,–
O=C(c1ccccc1)c1ccccc1,-4.25,–
OCc1c[nH]c2ccccc12,-7.68,–
Nc1ccc(O)cc1,–,39.8 µM (active)
C1=CC2C3C=CC(C3)C2C1 (centres undefined),3.85,–
